Measurements taken from PubChem BioAssay (Tox21).
Results filed as inconclusive are left out. Entries that show only a call come without a potency. A number with no mark means an inactive call. Calls of active or inactive are those of the source. The call rests on the fitted dose curve; in most records, active means well fitted cell-killing curve with a large enough effect in the repeat runs; inconclusive means weak or mixed curves, or effect the other way; inactive means flat fitted curve, though single readings scatter.
Potency means the concentration at half of the fitted maximal effect.

Test: Caspase-3/7 induction in HepG2 cells by small molecules, qHTS cell viability counter screen (AID 1346981); further: nearly all actives have a fitted effect of over 30% in size
Conditions: CellTiter-Fluor fluorescence, 17 h; series mostly up to 92.4 µM
Source text: U.S. Tox21 Program National Center for Advancing Translational Sciences [NCATS] NIH Chemical Genomics Center [NCGC] U.S. Environmental Protection Agency [EPA] National Institutes of Environmental Health Sciences [NIEHS] National Toxicology Program [NTP] U.S. Food and Drug Administration [FDA] Tox21 Assay Overview: Apoptosis is a process of programmed cell death and plays a central role in the development of multicellular organisms. It is a highly regulated process and induces cell death by activating caspases, which are the members of cysteine aspartic acid-specific protease (caspase) family. Caspases involved in apoptosis are classified by their mechanism of action as initiator caspases (caspase-2, -8, -9 and -10) and executioner caspases (caspase-3, -6, and -7). Inhibition of apoptosis results in number of cancers, autoimmune diseases, inflammatory diseases and viral infection. To identify small molecule compounds that induce apoptosis, a homogeneous, luminescent Caspase-Glo 3/7 assay was used. Wild type HepG2 cells were used to screen Tox21 libraries for identifying caspase-3/7 activity inducers. Also cytotoxicity of the compounds was tested in parallel by measuring the cell viability using CellTiter-Fluor assay system in the same wells.
Tox21 Assay Protocol Summary: HepG2 cells were dispensed at 2,000 per well in 5uL of culture medium into white solid bottom 1536-well plates (Corning Life Sciences, Corning, NY) using a Multidrop Combi (Thermo Scientific, Waltham, MA) dispenser. The assay plates were incubated at 37 C and 5% CO2 for 5hr, and then 23nL of compounds dissolved in DMSO and positive control were transferred using a Pintool station ([…], San Diego, CA). The assay plates were incubated at 37C and 5% CO2 for 17hr. For cytotoxicity read, after 16hr incubation at 37C, 1uL CellTiter-Fluor reagent (Promega Corporation, Madison, WI) was added to each well of the assay plates using Flying Reagent Dispenser (FRD, Aurora Discovery, San Diego, CA). After 1hr incubation at 37C and 5% CO2, the fluorescence signal was quantified using a ViewLux plate reader (PerkinElmer, Shelton, CT).
With `O=C(CS(=O)Cc1ccco1)NC/C=C\COc1cc(CN2CCCCC2)ccn1` (stereo not given) the Potency was “inactive”. In the case of `COCCc1ccc(OCC2CO2)cc1` (stereo not given), the Potency is reported as “inactive”. For `C=C(C)C(=O)OCC(C)(C)COC(=O)C(=C)C`, the Potency was “inactive”. With `CCN(C)C(=O)Oc1cccc([C@H](C)N(C)C)c1` the Potency was “inactive”. In the case of `CCOc1cc(NC(C)=O)ccc1C(=O)OC`, the Potency is reported as “inactive”. For `CN(C)C(=O)CNC(=O)Cc1ccccc1`, the Potency was “inactive”. In the case of `CCC(C)(CCC(C)C)C(=O)O` (stereo not given), the Potency is reported as “inactive”. With `Cc1cccc(C)c1NC(=O)c1ccccc1C(=O)O` the Potency was “inactive”. Compound `O=S(O)(O)=S` has an activity change, negative = cytotoxicity of -0.702% [at 8.39 µM]. For `CC1COc2ccccc2N1` (stereo not given), the Potency was “inactive”. In the case of `CCCCN`, the Potency is reported as “inactive”. With `Cc1ccccc1OCC(O)CO` (stereo not given) the Potency was “inactive”. For `CC(=O)Nc1ccc(S(=O)(=O)Nc2ccc([N+](=O)[O-])cc2)cc1`, the Potency was 29.8 µM (active). For `CCCCCCCCSCC`, the Potency was “inactive”. In the case of `O=C(O)c1cc(Cl)cc([N+](=O)[O-])c1Cl`, the Potency is reported as “inactive”. In the case of `N[C@@H](CCC(=O)Nc1ccc([N+](=O)[O-])cc1)C(=O)O`, the Potency is reported as 54.5 µM (active). With `CN(C)c1ccc(C=O)cc1` the Potency was “inactive”. In the case of `CCCC/C=C\CCCCCCCCCC=O`, the Potency is reported as “inactive”. With `CCC(C=O)CC` the Potency was “inactive”. For `c1ccc2c(c1)ccc1c3ccccc3ccc21`, the Potency was “inactive”. With `O=C(O)c1ccc(Cl)cc1Cl` the Potency was “inactive”. In the case of `C[C@H](CCC(=O)O)[C@H]1CC[C@H]2[C@@H]3C(=O)C[C@@H]4CC(=O)CC[C@]4(C)[C@H]3CC(=O)[C@]12C`, the Potency is reported as “inactive”. With `CCCCNc1ccc(C(=O)OCCN(C)C)cc1` the Potency was “inactive”. For `CC(C)(C)c1cc(CCC(=O)NN)cc(C(C)(C)C)c1O`, the Potency was “inactive”. In the case of `Nc1ccc(S(=O)(=O)Nc2ccc(Cl)nn2)cc1`, the Potency is reported as “inactive”. In the case of `COc1cc(C(=S)N2CCOCC2)cc(OC)c1OC`, the Potency is reported as “inactive”. With `CC(=O)OC(C)OC(=O)C(C)c1ccc(-c2ccccc2)c(F)c1` (stereo not given) the Potency was “inactive”. For `CCCCCCCCC1CCC(=O)O1` (stereo not given), the Potency was “inactive”. `CN1CCN(CC(=O)N2c3ccccc3C(=O)Nc3cccnc32)CC1` gave an activity change, negative = cytotoxicity of -1.47% [at 8.39 µM]. With `Brc1ccc(-c2ccccc2)cc1` the Potency was “inactive”. For `CNC(=O)[C@H]1O[C@@H](n2cnc3c(NCc4cc(Cl)ccc4OCc4cc(C)no4)ncnc32)[C@H](O)[C@@H]1N`, the Potency was “inactive”. In the case of `CCCOC(OCCC)OCCC`, the Potency is reported as “inactive”. Work on `CCCCCCCC/C=C\CCCCCCCC(=O)OCCCC` yielded an activity change, negative = cytotoxicity of 2.37% [at 19 µM]. In the case of `O=C(O)Cc1ccc(Cl)cc1Cl`, the Potency is reported as “inactive”. For `CC(C)(C)NC(N)=O`, the Potency was “inactive”. For `O=C1CCCC(=O)O1`, the Potency was “inactive”. In the case of `CC(=O)Nc1ccc(S(=O)(=O)Cl)cc1`, the Potency is reported as “inactive”. `COC(=O)C1CC(=O)C(C(=O)OC)CC1=O` (stereo not given) gave an activity change, negative = cytotoxicity of 9.03% [at 8.39 µM]. In the case of `COC(=O)c1ccccc1C(=O)c1ccc(OCCN2CCCCC2)cc1`, the Potency is reported as “inactive”. For `Cc1ccc2ccc(Cl)cc2n1`, the Potency was “inactive”.
